# Compounds without any hit were thinned out: in the full panel of roughly 79,000, 15% have a hit. A number with no mark means an inactive call. Activity calls are given as the source filed them. Cut-off read from the data, not from the text of the source: active = growth inhibition above about 70%; inactive = the rest.
# Key:
# [1] = NCI Yeast Anticancer Drug Screen. Data for the rad50 strain (AID 155);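 note: 0% = growth of vehicle-only cultures of the same strain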; details: S. cerevisiae rad50 strain growth inhibition, active compounds read high
# In short: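 Inhibition values express reduced yeast growth in compound-treated cultures relative to vehicle-treated controls.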
# [2] = NCI Yeast Anticancer Drug Screen. Data for the mec2-1 strain (AID 157); details: S. cerevisiae mec2-1 strain, active compounds read high
# In short: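 Strain: mec2-1 (DNA repair/cell cycle alteration). Compound exposure, then growth measured; inhibition expressed relative to vehicle.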
# [3] = NCI Yeast Anticancer Drug Screen. Data for the sgs1 mgt1 strain (AID 161);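 note: 0% = growth of cultures given vehicle only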; details: S. cerevisiae sgs1 mgt1 strain, active compounds read high
# In short: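 Test agents were incubated with a DNA-repair-mutant yeast strain. Growth was then read and compared against vehicle-treated controls.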
# [4] = NCI Yeast Anticancer Drug Screen. Data for the cln2 rad14 strain (AID 165);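 note: 0% = growth equal to vehicle treated cultures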; details: S. cerevisiae cln2 rad14 strain, active compounds read high
# In short: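 Compounds are applied to the cln2 rad14 yeast strain, and growth is then compared with that of vehicle-treated cultures to give inhibition.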
# [5] = NCI Yeast Anticancer Drug Screen. Data for the bub3 strain (AID 167); details: S. cerevisiae bub3 mutant strain, active compounds read high
# In short: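 Steps: expose the mutant yeast strain to compound; grow alongside vehicle-treated cultures; measure growth; express inhibition against the vehicle cultures.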
# [6] = NCI Yeast Anticancer Drug Screen. Data for the mlh1 rad18 strain (AID 175); details: S. cerevisiae mlh1 rad18 strain growth inhibition, active compounds read high
# In short: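 Read-out is yeast growth inhibition, calculated against vehicle-only controls. The compound was applied to a strain engineered with DNA damage repair alterations.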
# [7] = at 5.0 µM (retest, dose inferred, filed as 0.5)
# [8] = at 50.0 µM (retest, dose inferred, filed as 5.0)
SMILES,"growth inhibition [1, 7] [%]","growth inhibition [1, 8]",growth inhibition ([1]; at 50.0 µM),"growth inhibition [2, 7] [%]","growth inhibition [2, 8]",growth inhibition ([2]; at 50.0 µM),"growth inhibition [3, 7] [%]","growth inhibition [3, 8]",growth inhibition ([3]; at 50.0 µM),"growth inhibition [4, 7] [%]","growth inhibition [4, 8]",growth inhibition ([4]; at 50.0 µM),"growth inhibition [5, 7] [%]","growth inhibition [5, 8]",growth inhibition ([5]; at 50.0 µM),"growth inhibition [6, 7] [%]","growth inhibition [6, 8]",growth inhibition ([6]; at 50.0 µM)
COc1ccccc1NC(=O)C1=C(C)NC(C)=C(C(=O)Nc2ccccc2OC)C1c1ccc(C2C(C(=O)Nc3ccccc3OC)=C(C)NC(C)=C2C(=O)Nc2ccccc2OC)cc1,50,86% (active),75.8% (active),31,94% (active),81.2% (active),37,92% (active),77.5% (active),38,77% (active),44.2%,40,95% (active),85.2% (active),41,95% (active),47.9%
CN(C)C1CCC2C3CC=C4CC(OC=O)CCC4(C)C3CCC21C (stereo not given),-1,48%,71.2% (active),2,42%,17.3%,2,60%,65.5%,17,83% (active),76.4% (active),0,86% (active),48.8%,-11,52%,45.7%
COC1=C(/C(=N/Nc2ccc([N+](=O)[O-])cc2[N+](=O)[O-])c2ccccc2)COC1=O,-2,-6%,17.1%,0,-4%,9.25%,-3,-7%,-8.25%,4,15%,4.15%,3,-3%,93.3% (active),3,-6%,4.9%
OCCC(CCN1CCOCC1)(c1ccccc1)C1(O)CCCC1 (stereo not given),3,3%,-2.95%,5,2%,45.3%,8,3%,74.4% (active),2,2%,71.2% (active),-3,-4%,61.4%,-2,-2%,73.8% (active)
Oc1c2c(c(O)c3ncccc13)C1C=CC2CC1 (stereo not given),-5,99% (active),97.7% (active),0,99% (active),97.1% (active),-5,98% (active),99.3% (active),-25,98% (active),84.8% (active),2,99% (active),97.7% (active),-4,99% (active),98.3% (active)
Nc1nc(N)c(C(=O)SCc2ccccc2)nc1Cl,6,70% (active),66%,2,57%,58.9%,3,52%,97.4% (active),2,70% (active),4.95%,-2,62%,7.45%,5,94% (active),69.3%
COc1ccc(/C=C/C(=N/NC(=O)c2ccccc2)C(C)CN(C)C)cc1 (stereo not given),-3,4%,6.15%,1,4%,16.3%,3,2%,6.9%,1,-2%,49.2%,-5,-7%,-8.2%,-1,-64%,7.45%
Cc1ccnc2sc3ccccc3c(=O)c12,15,96% (active),86.8% (active),14,93% (active),82.5% (active),4,92% (active),80.6% (active),4,76% (active),68.5%,6,92% (active),83.5% (active),11,95% (active),83.9% (active)
CCOC(=O)Nc1cc2c(cc1Br)-c1ccccc1C2O (stereo not given),-1,-3%,10%,-3,12%,-5.6%,-7,1%,10.4%,-2,27%,-2.85%,68,95% (active),69.4%,-2,7%,18.7%
CC1(C)CC(=O)C(C=NC(=S)c2ccccc2)=C(O)C1,21,27%,-43.3%,4,13%,-54%,6,9%,-37.1%,11,14%,-0.6%,20,32%,-13.4%,14,27%,22.1%
